# Screen size: about 52,000 compounds; about 4,300 (8.3%) were called active. The entries come from a sample that favours actives as a whole. A number with no mark means an inactive call. Rule as the data show it: active = survival mostly below about 52% (no sharp cut-off); inactive = mostly above about 56%.
# Tested on: DeltatarO mutant
# Assay: S. aureus survival, RN4220 and DeltatarO strains – OD600, teichoic acid synthesis inhibitors, primary screen (AID 463173)
# Conditions: S. aureus RN4220 wild type/DeltatarO growth, OD600, 18 h, hits give low values, screened at 18.75 µg/mL (by protocol)
row,SMILES,survival
1,O=C(NCc1ccco1)c1ccc2c(c1)N(Cc1ccc(Cl)cc1)C(=O)c1ccccc1S2(=O)=O,89%
2,COc1cccc(CNC(=O)c2ccc3c(c2)nc2n3CCC(C)C2)c1 (stereo not drawn),72%
3,COc1cccc2sc(N(Cc3cccnc3)C(=O)C3CCCCC3)nc12,86%
4,CCCCN(CC)CCCNC(=O)c1cc2c(=O)[nH]c3ccccc3c2s1,151%
5,CCCCCOc1ccc(/C=C/C(=O)Nc2sc3c(c2C(=O)OCC)CCC3)cc1OC,66%
6,COc1ccccc1CNC(=O)CN1C(=O)CCCc2ccccc21,94%
7,CCOC(=O)c1ccc2oc(=O)n(Cc3ccccc3)c2c1,83%
8,COc1ccc(Cl)cc1NC(=O)c1cc2c(s1)-c1ccccc1OC2,74%
9,CCN1CCSc2ccc(C(=O)NCc3cccc(F)c3)cc21,61%
10,O=c1c(NCCc2ccc(Cl)cc2)nccn1-c1ccccc1,55%
11,COc1cccc(CNC(=O)CCc2c(C)c3cc4c(C)coc4c(C)c3oc2=O)c1,55%
12,O=C1CC(c2c(Cl)cccc2Cl)c2c(ccc3ccccc23)N1 (stereo not drawn),73%
13,CCc1ccc(S(=O)(=O)NCc2cccn2Cc2cccc(C)c2)cc1,79%
14,O=C1CCSC2(C(=O)N(Cc3ccc(F)cc3)c3ccccc32)N1c1ccccc1 (stereo not drawn),78%
15,Cc1ccc(CNC(=O)c2cc3sc(Cl)cc3n2C)cc1,80%
16,Cc1ccc(C)c(NC(=O)CSc2c3c(nc4ccc(Cl)cc24)CCCC3)c1,53%
17,CCc1ccc(OCC(=O)N(Cc2ccc(Cl)cc2)C2CCS(=O)(=O)C2)cc1 (stereo not drawn),57% (active)
18,COc1ccc(-c2c3c(=O)n(C)c(=O)n(C)c3c3n2-c2ccccc2NC3c2ccccc2OC)cc1 (stereo not drawn),74%
19,Cc1ccc(CN2C(=O)SC(Nc3ccccc3)C2=O)cc1 (stereo not drawn),40% (active)
20,O=C(O)CCCNc1ncnc2ccccc12,92%

row,SMILES,survival
1,Cc1cccc(NC(=O)c2c(Br)sc3c2CCCC3)c1,3% (active)
2,Cc1ccc(-c2nc(Cn3c(=O)cc(-c4ccccc4)c4c(C)nn(C)c43)c(C)o2)cc1,108%
3,CCOc1ccccc1C(=O)N(Cc1ccco1)Cc1ccco1,73%
4,COC(=O)c1ccc(Cn2c(SCC(=O)NCc3ccccc3)nc3ccccc32)cc1,102%
5,Cc1cc(C)c(NC(=O)CSc2nc3nccnc3c(=O)n2CCc2c[nH]c3ccccc23)c(C)c1,48%
6,COc1ccc(-c2nnc(SCc3cccc(Cl)c3)o2)cc1,22% (active)
7,COc1cc(OC)c(NC(=O)Nc2sc3nc4n(c(=O)c3c2C)CCC(C)CC4)cc1Cl (stereo not drawn),85%
8,O=C1NC2(CCCCC2)C(=O)N1c1ccc(Cl)cc1,109%
9,Cc1ccc2nc(-c3ccco3)c(Nc3ccc4c(c3)OCCO4)n2c1,67%
10,CCc1ccc(-c2cc(C)no2)cc1S(=O)(=O)N1CCN(c2cccc(Cl)c2)CC1,89%
11,COCCc1nn2c(=O)cc(COC(=O)COc3ccccc3C)nc2s1,73%
12,COC(=O)c1ccccc1NC(=O)CSc1nc2ccsc2c(=O)n1CCC(C)C,88%
13,Cc1ccc(NC(=O)N2CCC(CN3CCCC3)CC2)c(C)c1,80%
14,O=C(c1ccc(F)cc1)c1cn(Cc2ccccc2F)c2cc3c(cc2c1=O)OCCO3,83%
15,Cc1cccc(NC(=O)c2c(NC(=O)c3ccccc3)sc3c2CCC3)c1,72%
16,CCN(CC)c1ccc2cc(-c3nc(-c4cccs4)no3)c(=O)oc2c1,83%
17,CCc1ccc(N(CC(=O)N2CCCCC2)S(C)(=O)=O)cc1,105%
18,COc1ccc(CNc2nc(-c3ccc(OC)cc3)cc(C(F)(F)F)n2)cc1,-2% (active)
19,COc1cc(NC(=O)CN2C(=O)c3ccccc3Sc3ccc(C(=O)N4CCCC4)cc32)cc(OC)c1,72%
20,COc1ccccc1Nc1nc(-c2ccccc2Cl)c2cc(Br)ccc2n1,125%

row,SMILES,survival
1,Cc1ccc(-n2nc3cc(C)c(NC(=O)Cc4ccc(Cl)cc4)cc3n2)cc1,64%
2,Cc1ccc2nc(-c3ccc(NC(=O)COc4ccc(Cl)c(C)c4)cc3)sc2c1,74%
3,O=S(=O)(c1ccc(Br)cc1)c1nc(-c2cccs2)oc1SCc1ccccc1F,66%
4,CCOC(=O)c1sc2cccc(F)c2c1S(=O)(=O)N1CCN(c2cccc(Cl)c2)CC1,102%
5,CCOc1ccc(CNC(=O)c2ccc3c(c2)c(C)c(C)n3Cc2ccc(Cl)cc2)cc1,67%
6,COc1cccc(CNc2sc3c(c2C(=O)Nc2ccc(OC)cc2OC)CCC3)c1,99%
7,O=C(Nc1ccc(Br)c2cccnc12)c1cccc2ccccc12,29% (active)
8,Cc1ccc(OCCn2cc(C(=O)c3ccco3)c3ccccc32)cc1C,27% (active)
9,CCS(=O)(=O)NCCc1sc2nc(-c3ccc(OC)cc3)nn2c1C,72%
10,COc1cccc(NC(=O)c2oc3ccccc3c2NC(=O)c2ccc(C(F)(F)F)cc2)c1,60%
11,CCOC(=O)c1ccc(NC(=O)Cn2nc(SC)c(S(=O)(=O)c3ccc(Cl)cc3)c2N)cc1,99%
12,CCCCc1ccc(NC(=O)c2ccc3c(c2)CCN3S(=O)(=O)CC)cc1,38% (active)
13,Cc1cc(C)c(OCCOCCn2c(-c3ccc(Cl)cc3)nc3ccccc3c2=O)c(C)c1,43% (active)
14,CNS(=O)(=O)c1cn(CC(=O)N2CCN(c3ccc(C(C)=O)cc3)CC2)cc1S(=O)(=O)NC,37% (active)
15,Cc1ccc(CNC(=O)Cn2c(-c3cccs3)cc3cc(Cl)ccc32)cc1,79%
16,CCCn1c(=O)sc2cc(NC(=O)c3ccccc3OCC)ccc21,93%
17,Cc1ccc(C(=O)N(Cc2ccco2)Cc2ccco2)cc1,61%
18,N#Cc1ccccc1NC(=O)CNCC1CCCO1 (stereo not drawn),76%
